# From PubChem BioAssay AID1259422 (The Scripps Research Institute Molecular Screening Center, 2018)
# Out of some 640,000 compounds screened, about 9,300 (1.5%) were called active. No stated cut-off is given here; in the data, active means inhibition above about 32%; inactive means the rest. The list comes from a sample in which actives are over-represented; it also holds similar structures and randomly drawn compounds.
# Test: TEAD-YAP interaction inhibition, primary screen, TEAD-YAP interaction inhibitor project, luminescence, HEK-TIYL cells (AID 1259422);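 further: 0% = median of test compound wells and 100% = reference inhibitor wells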
# Details: TEAD-Gal4/YAP UAS-luciferase luminescence, at 9.12 µM, stronger effect = higher value
row,Structure (SMILES),inhibition
1,CCOc1ccc(S(=O)(=O)Nc2ccc(Cl)cc2C)cc1,53% (active)
2,COC(=O)c1cc(OC)c(OC)cc1NC(=O)c1cc2ccccc2oc1=O,-9.56% (inactive)
3,COc1ccc(OC)c(C2/C(=C(\O)c3ccc(Br)cc3)C(=O)C(=O)N2CCCn2ccnc2)c1 (centres undefined),-4.36% (inactive)
4,CC1=C(C(=O)OCc2ccccc2)C(c2ccc3c(c2)OCO3)C2=C(CC(c3cccs3)CC2=O)N1 (centres undefined),-4.32% (inactive)
5,O=C(CSc1n[nH]c(=O)[nH]c1=O)N/N=C/c1cccnc1,10.8% (inactive)
6,COc1ccc(/C=C2/N=C(c3cccc4ccccc34)OC2=O)c(OC)c1OC,-1.88% (inactive)
7,Cc1ccc2c(c1)-c1c(cnn1CC(=O)NCCCN1CCCCCC1)CO2,4.66% (inactive)
8,Cc1ccc(N=C2NC(=O)C(Cc3ccccc3Cl)S2)cc1 (centres undefined),33.1% (active)
9,Nc1cc(Oc2ccc3ccccc3c2)c(Cl)cc1[N+](=O)[O-],2.07% (inactive)
10,CC(C)[C@@H](CO)Nc1ccc2ncc(-c3ccc(O)cc3)n2n1,-7.09% (inactive)
11,CCN1CCN(CC(=O)NCc2ccccc2Cl)C(=O)C1=O,2.39% (inactive)
12,CC1=C(C(=O)Nc2ccc(Cl)cc2)C(c2c(Cl)cccc2Cl)NC(=O)N1 (centres undefined),37.4% (active)
13,Cc1cc(C)nc(/N=C(/NC(=O)c2ccc(F)cc2)Nc2ccc(F)cc2F)n1,2.84% (inactive)
14,CCOC(=O)C1=C(C)NC2=C(C(=O)c3ccccc32)C1c1cccc(F)c1 (centres undefined),-6.85% (inactive)
15,c1coc(-c2ccc3cnc(Nc4ccc(-n5cnc(N6CCOCC6)n5)cc4)nc3c2)n1,-7.9% (inactive)
16,COc1ccc(-c2nnc(SCC(=O)N(C)C)n2C)cc1,2.69% (inactive)
17,O=C(CSCC(=O)Nc1ccc2ccccc2c1)NCC1CCCO1 (centres undefined),-13.5% (inactive)
18,N#CC1=C(N)Oc2ccc3ncccc3c2C1c1ccccc1F (centres undefined),50.8% (active)
19,CC(C)c1ccc(S(=O)(=O)N2CCN(C(=O)/C=C/c3ccccc3)CC2)cc1,5.06% (inactive)
20,O=C(NCc1nc(-c2ccccc2)no1)c1ccccc1I,7.97% (inactive)
21,CCOc1cc(CN2CCC(C(=O)NCCc3ccccc3)CC2)ccc1O,-8.29% (inactive)
22,Nc1c(Cl)cc(N2C(=O)c3cccc([N+](=O)[O-])c3C2=O)cc1Br,-3.28% (inactive)
23,COc1ccc(CSc2n[nH]c(C)n2)cc1Cl,44.5% (active)
24,O=C(Nc1nc(-c2ccc(F)cc2)cs1)c1ccc([N+](=O)[O-])cc1,6.37% (inactive)
25,COc1ccc(OCC(=O)c2ccc(F)cc2)c(C#N)c1,-65.6% (inactive)

row,Structure (SMILES),inhibition
1,c1ccc(Nc2nc(N3CCOCC3)c3ccccc3n2)cc1,33.6% (active)
2,COc1ccccc1NC(=O)C(=O)NCc1ccc(Cl)cc1,1.06% (inactive)
3,Cc1c(SC(F)(F)C(F)C(F)(F)F)c(=O)n(-c2ccccc2)n1C (centres undefined),18.8% (inactive)
4,COCCNC(=O)c1sc2nc(C)nc(N3CCCCC3)c2c1C,8.3% (inactive)
5,O=C1c2ccccc2S(=O)(=O)N1c1ccc(Cl)cc1Cl,6.48% (inactive)
6,O=C1CCCC2=C1C(c1ccccc1[N+](=O)[O-])C1=C(CCCC1=O)O2,-1.3% (inactive)
7,COc1ccccc1NC1=NC(c2ccc(Cl)cc2)N=C(N)N1 (centres undefined),40.4% (active)
8,COc1cccc(NC(=S)NC(=O)CC(C)C)c1,-50% (inactive)
9,CCN(CC)S(=O)(=O)c1ccc2nc(NC(=O)CC(C)C)sc2c1,42.2% (active)
10,CCCCSCCC(=O)O,-16.4% (inactive)
11,CCOC(=O)N1CCN(C(=O)CN2N=C(c3ccc(OC)cc3)CCC2=O)CC1,-0.51% (inactive)
12,CCOc1ccc(NC(=O)c2ccc(F)c(S(=O)(=O)NCCc3ccccc3)c2)cc1,20.5% (inactive)
13,CN1CCN(c2ncnc3c2cnn3-c2ccc(Cl)c(Cl)c2)CC1,32.8% (active)
14,CNC(=O)COC(=O)c1c(Cl)cccc1Cl,-0.51% (inactive)
15,O=C1C(Nc2ccc(F)c(F)c2)=C(N2CCCCC2)C(=O)c2ccccc21,-7.95% (inactive)
16,C=CCn1c(=S)[nH]c2sc3c(c2c1=O)CCCCC3,8.8% (inactive)
17,COc1ccc(S(=O)(=O)CCC(=O)Nc2ccc(C)cc2Br)cc1,-9.1% (inactive)
18,CC1CCCC(NC(=O)CCCn2nnc3ccccc3c2=O)C1C (centres undefined),-2.4% (inactive)
19,Cc1cc(C(=O)N/N=C/c2ccc(Br)c([N+](=O)[O-])c2)n[nH]1,6.76% (inactive)
20,COCCNC(=O)c1oc2ccc3c(c2c1C)C(=O)CC1(CCCC1)O3,-23.1% (inactive)
21,Cc1ccc(NC(=O)c2cc(S(=O)(=O)N3CCN(c4cccc(Cl)c4)CC3)ccc2F)cc1F,-4.95% (inactive)
22,FC(F)(F)c1cccc(N2N=C(/C=C/c3ccccc3)CC2c2ccccc2)c1 (centres undefined),-3.08% (inactive)
23,COC(=O)CCNc1ccc2c(c1)OCCO2,33.2% (active)
24,O=C(Nc1ccc2[nH]ncc2c1)c1cccnc1OC1CCCN(Cc2ccccc2)C1 (centres undefined),-3.88% (inactive)
25,CCOc1ccc(CN2CCN(Cc3cc(OC)ccc3O)CC2)cc1,3.2% (inactive)

row,Structure (SMILES),inhibition
1,COc1ccc(CCNc2nc(C)nc3sc(C)cc23)cc1OC,41.7% (active)
2,C=C(Br)Cn1c(C(C)O)nc2ccccc21 (centres undefined),1.71% (inactive)
3,CC(=O)Nc1ccc(S(=O)(=O)Nc2ccc(-c3nc4cccnc4s3)cc2)cc1,7.3% (inactive)
4,c1ccc(CNc2nc(N3CCN(c4ccccn4)CC3)nc3c2ncn3-c2ccsc2)cc1,-1.71% (inactive)
5,COc1cc(Br)cc(/C=N/NC(=O)c2cc(-c3ccccc3)n[nH]2)c1O,15.7% (inactive)
6,Cc1ccc(OCc2nn3c(Cn4cnc5ccccc54)nnc3s2)cc1,32.3% (active)
7,COc1ccc2c(c1)CC(C(=O)Nc1ccc(-c3cn[nH]c3)cc1OCc1ccccc1)CO2 (centres undefined),-15.1% (inactive)
8,COc1cc(NC(=O)c2sc3[nH]c(=O)c(C(=O)O)cc3c2N)c(OC)cc1Cl,-5.84% (inactive)
9,O=[N+]([O-])c1ccc(OCc2nnc(SCCN3CCOCC3)n2-c2ccccc2)cc1,3.41% (inactive)
10,CC(C)(C)c1ccc(NC(=O)CSc2cccc[n+]2[O-])cc1,-49.2% (inactive)
11,CSc1ccccc1NC(=O)Cn1nc(C)c([N+](=O)[O-])c1C,-7.74% (inactive)
12,COc1ccc(Nc2nc(C)nc3sc(C)cc23)c(OC)c1,46% (active)
13,O=C(O)c1cc(N2C(=O)/C(=C/c3ccc(O)cc3)SC2=S)ccc1O,1.88% (inactive)
14,c1cc(-c2ocnc2-c2ncco2)cc(Nc2ccc(N3CCOCC3)cc2)n1,38.6% (active)
15,CCCOc1ccc(/C=N/NC(=O)OC)c(O)c1,-15.8% (inactive)
16,CCN(CC(=O)Nc1ccccc1OC)Cc1nc2scc(-c3ccccc3)c2c(=O)[nH]1,-1.6% (inactive)
17,CC(=O)Oc1ccc(N(C(C)=O)S(=O)(=O)c2c(C)cc(C)cc2C)cc1,-4.17% (inactive)
18,O=C(O)c1ccc(-n2cccc2)cc1O,32.4% (active)
19,Cc1cc2nnn(C[C@@H](C)NC(=O)Cc3ccccc3)c2cc1C,-20.1% (inactive)
20,O=C(COc1coc(CN2CCN(c3ccccc3F)CC2)cc1=O)N1CCCCCC1,-0.51% (inactive)
21,CCOC(=O)N1CCN(C(=O)c2cc3cc4ccc(OC)cc4nc3o2)CC1,-1.56% (inactive)
22,O=C(NC1CCCC1)c1ccc(N2CCC(NCCc3ccco3)CC2)cc1,-1.18% (inactive)
23,Cc1cc(C)c(OCC(O)Cn2c(C)nc3ccccc32)c(C)c1 (centres undefined),35.1% (active)
24,CCOCCOC(=O)C1=C(C)NC2=C(C(=O)CC(c3cccs3)C2)C1c1ccc(OC(C)=O)cc1 (centres undefined),7.32% (inactive)
25,O=C1Cc2cc(Nc3cc(Nc4ccccn4)c(C(F)(F)F)cn3)ccc2N1,22.7% (inactive)

row,Structure (SMILES),inhibition
1,COc1ccccc1NC(=O)CSc1n[nH]c(C)n1,5.98% (inactive)
2,Cc1cc2nc3[nH]c4ccccc4c3nc2cc1C,-33% (inactive)
3,N#CC1=C(SCC(=O)OCc2ccccc2)NC(=O)CC1c1ccc(F)cc1 (centres undefined),6.22% (inactive)
4,O=C(CNC(=O)c1ccco1)N/N=C/c1ccc(O)c(O)c1,3.54% (inactive)
5,COc1ccccc1-n1nnc(C(=O)NC2CCCc3ccccc32)c1N (centres undefined),45.5% (active)
6,CCC(C)NC(=O)Nc1cccc(Cl)c1C (centres undefined),-4.8% (inactive)
7,CCN1C(=O)/C(=c2\sc3nc(-c4ccccc4)nn3c2=O)c2ccccc21,-17.8% (inactive)
8,CCCN1CC=C2C(C1)C(c1cccc(C(F)(F)F)c1)C(C#N)=C(N)C2(C#N)C#N (centres undefined),-14.9% (inactive)
9,Cc1ccc2sc(-c3ccc(NC(=O)C(C)C)cc3)nc2c1,-16.9% (inactive)
10,CC12CCC(C(=O)N(NC(=O)c3ccccc3O)C1=O)C2(C)C (centres undefined),74.3% (active)
11,CCN1C(=O)/C(=C/c2ccc(OCC(=O)O)cc2)SC1=S,-16.2% (inactive)
12,CCN1/C(=C/c2ccc3cc(C)ccc3[n+]2CC)Sc2ccc(-c3ccccc3)cc21,88.8% (active)
13,c1cncc(CNc2nccc(Nc3ccc(N4CCOCC4)cc3)n2)c1,1.72% (inactive)
14,CC1=C/C(=N\S(=O)(=O)c2ccccc2)C=C(Br)C1=O,-6.31% (inactive)
15,O=C1/C(=C/c2cccnc2)Oc2cc(OC(=O)C3CC3)ccc21,33.5% (active)
16,CC(=O)c1cccc(N2CC(O)=C(c3nc4ccccc4[nH]3)C2=N)c1,-5.18% (inactive)
17,O=C(O)c1ccc(N2C(=O)c3cccc4cccc(c34)C2=O)cc1O,9.06% (inactive)
18,CCC(C)c1ccccc1NC(=O)CN(C)CC(=O)Nc1ccccc1SC (centres undefined),36.5% (active)
19,Cn1c(/N=C/c2nc(-c3cccc4ccccc34)oc2O)nc2ccccc21,-6.43% (inactive)
20,CCN(c1cccc(C)c1)S(=O)(=O)c1cc(C(=O)Nc2ccc(Oc3ccccc3)cc2)ccc1F,35.4% (active)
21,Cc1ccc(-c2csc(Nc3ccccc3)n2)c(C)c1,-65% (inactive)
22,C=CCNc1ccc([N+](=O)[O-])cc1C#N,3.17% (inactive)
23,CCCNC(=O)CCCc1nc(-c2ccc(Cl)cc2)no1,25.2% (inactive)
24,CC(=O)N1CCN(c2nc(Nc3ccccc3C(=O)c3ccccc3)nc(OC(C(F)(F)F)C(F)(F)F)n2)CC1,10.2% (inactive)
